# Reference: PubChem BioAssay (EPA / NIEHS)
# “And” between values parts separate entries of the source, which are not always exact repeats. Equal values may be shown once. Results filed as inconclusive are left out. More than one record can exist for a structure, and the calls need not agree. The source made the active and inactive calls. How the source made its calls, unless noted: active means hit-call score of the fitted dose curve at least 0.9, where 1 is the maximum; inconclusive means response in the unintended direction; inactive means score below 0.9.
# Columns and labels:
# [1] = test system: Sodium/Iodide Symporter (NIS), SLC5A5 (gene 6528); assay: CPHEA_Stoker_NIS_Inhibition_RAIU: CPHEA's Radioactive Iodide Uptake (RAIU) Assay for Sodium/Iodide Symporter (NIS) Inhibition, Stoker and Laws Labs (AID 2283841)
# Summary of the method: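 HEK293T cells stably expressing human NIS (hNIS-HEK293T-EPA) were exposed to test chemicals at 0.001–100uM (0.5% final DMSO) with 125I at a final 329pM in HBSS/10mM HEPES pH 7.4. After 2 hours at room temperature and ice-cold washes, intracellular 125I was counted as CPM and normalized to DMSO wells.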
# [2] = CPHEA_Stoker_NIS_Cytotoxicity: Cytotoxicity Assessment for CPHEA's Radioactive Iodide Uptake (RAIU) Assay for Sodium/Iodide Symporter (NIS) Inhibition, Stoker and Laws Labs (AID 2283897);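 on AC50: active means loss of ATP signal versus DMSO meaning cytotoxicity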
# Summary of the method: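 hNIS-HEK293T-EPA human kidney cells were exposed for 2 hours at room temperature to test chemicals (0.001–100uM, 0.5% final DMSO) in HEPES-buffered HBSS, pH 7.4. Viability was read as ATP content by luciferase bioluminescence, loss of signal versus DMSO.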
# [3] = target: Peroxisome proliferator-activated receptor gamma (Homo sapiens) (UniProt P37231); assay: ATG_hPPARg_XSP2: Attagene TRANS-FACTORIAL Multi-Species (XSP2) HepG2 Assay for human Peroxisome Proliferator-activated Receptor gamma (PPARg) (AID 2283829);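 further: actives raise reporter mRNA above DMSO so AC50 reflects PPARg activation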
# Chain of Peroxisome proliferator-activated receptor gamma (Homo sapiens) (P37231 whole entry, looked up, the tested form may be a part): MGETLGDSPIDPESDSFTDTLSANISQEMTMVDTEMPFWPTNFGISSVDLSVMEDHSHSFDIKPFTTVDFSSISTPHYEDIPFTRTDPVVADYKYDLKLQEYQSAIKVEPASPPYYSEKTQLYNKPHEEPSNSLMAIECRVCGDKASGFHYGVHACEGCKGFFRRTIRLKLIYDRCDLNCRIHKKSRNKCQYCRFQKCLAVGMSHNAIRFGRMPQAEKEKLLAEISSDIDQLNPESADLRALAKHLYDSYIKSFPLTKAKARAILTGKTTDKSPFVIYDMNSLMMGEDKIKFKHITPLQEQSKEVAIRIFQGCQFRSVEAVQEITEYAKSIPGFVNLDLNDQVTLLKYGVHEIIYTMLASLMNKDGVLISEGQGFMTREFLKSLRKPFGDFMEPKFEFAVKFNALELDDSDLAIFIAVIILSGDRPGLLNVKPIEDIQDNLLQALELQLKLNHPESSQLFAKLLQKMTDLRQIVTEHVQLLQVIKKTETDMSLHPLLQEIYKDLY
# Summary of the method: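 After transfecting HepG2 with GAL4-UAS reporter constructs, cells are dosed for 24 h; total RNA is reverse-transcribed, PCR-amplified, FAM-labeled, HpaI-digested and resolved by capillary electrophoresis. Activity is measured as mRNA induction relative to DMSO.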
# [4] = target: mouse Peroxisome Proliferator-activated Receptor gamma (PPARg), Pparg (gene 19016) (UniProt P37238); assay: ATG_mPPARg_XSP2: Attagene TRANS-FACTORIAL Multi-Species (XSP2) HepG2 Assay for mouse Peroxisome Proliferator-activated Receptor gamma (PPARg) (AID 2283830);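 further: hits are gains in reporter mRNA above DMSO so AC50 marks activation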
# Chain of mouse Peroxisome Proliferator-activated Receptor gamma (PPARg), Pparg (gene 19016) (P37238 whole entry, looked up, the tested form may be a part): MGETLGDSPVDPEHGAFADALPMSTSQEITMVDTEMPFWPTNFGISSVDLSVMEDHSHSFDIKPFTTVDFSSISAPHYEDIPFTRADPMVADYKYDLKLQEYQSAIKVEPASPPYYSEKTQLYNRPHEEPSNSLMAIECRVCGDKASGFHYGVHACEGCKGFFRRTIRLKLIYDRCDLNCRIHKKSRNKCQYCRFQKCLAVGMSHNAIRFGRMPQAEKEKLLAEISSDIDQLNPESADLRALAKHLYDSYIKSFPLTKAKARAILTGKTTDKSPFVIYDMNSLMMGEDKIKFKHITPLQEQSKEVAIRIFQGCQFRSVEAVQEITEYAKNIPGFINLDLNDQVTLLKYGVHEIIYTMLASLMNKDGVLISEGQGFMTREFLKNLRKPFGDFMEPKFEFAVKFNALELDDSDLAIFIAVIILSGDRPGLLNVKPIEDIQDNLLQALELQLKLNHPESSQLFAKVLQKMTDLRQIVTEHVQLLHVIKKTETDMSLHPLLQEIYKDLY
# Summary of the method: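 HepG2 cells transiently transfected with GAL4-UAS reporter units for chimeric NR-Gal4 proteins including mouse PPARg, exposed 24 h; medium contained 3 nM 6-alpha-fluorotestosterone and 1.5 nM norgestrel. Reporter mRNA quantified by RT-PCR, HpaI digestion and capillary electrophoresis, vs DMSO.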
# [5] = target: Nuclear receptor subfamily 1 group I member 2 (Mus musculus) (UniProt O54915); assay: ATG_mPXR_XSP2: Attagene TRANS-FACTORIAL Multi-Species (XSP1) HepG2 Assay for mouse Pregnane X Receptor (PXR) (AID 2283831)
# Chain of Nuclear receptor subfamily 1 group I member 2 (Mus musculus) (O54915 whole entry, looked up, the tested form may be a part): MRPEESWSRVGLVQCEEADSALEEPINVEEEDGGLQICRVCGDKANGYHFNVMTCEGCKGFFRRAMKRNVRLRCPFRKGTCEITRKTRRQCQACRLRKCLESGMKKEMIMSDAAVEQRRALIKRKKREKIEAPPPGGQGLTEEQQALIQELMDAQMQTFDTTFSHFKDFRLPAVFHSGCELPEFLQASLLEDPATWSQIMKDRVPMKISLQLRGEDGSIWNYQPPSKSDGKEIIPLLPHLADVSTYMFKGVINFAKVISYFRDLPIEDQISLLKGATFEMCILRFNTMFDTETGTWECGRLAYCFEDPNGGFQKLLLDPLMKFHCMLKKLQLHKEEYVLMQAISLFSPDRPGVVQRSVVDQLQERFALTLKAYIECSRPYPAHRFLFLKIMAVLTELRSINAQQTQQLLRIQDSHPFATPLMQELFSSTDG
# Summary of the method: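 Reporter transcripts were quantified by RT-PCR, FAM primer extension, HpaI digestion and capillary electrophoresis after 24 h of chemical exposure in transiently transfected HepG2 cells carrying chimeric receptor-GAL4 constructs; DMSO served as baseline.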
# [6] = target: zebrafish Thyroid Hormone Receptor alpha (TRa), thraa (gene 30670) (UniProt Q98867); assay: ATG_zfTRa_XSP2: Attagene TRANS-FACTORIAL Multi-Species (XSP1) HepG2 Assay for zebrafish Thyroid Hormone Receptor alpha (TRa) (AID 2283832);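 further: actives raise zebrafish TRa-Gal4 reporter transcript above DMSO baseline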
# Chain of zebrafish Thyroid Hormone Receptor alpha (TRa), thraa (gene 30670) (Q98867 whole entry, looked up, the tested form may be a part): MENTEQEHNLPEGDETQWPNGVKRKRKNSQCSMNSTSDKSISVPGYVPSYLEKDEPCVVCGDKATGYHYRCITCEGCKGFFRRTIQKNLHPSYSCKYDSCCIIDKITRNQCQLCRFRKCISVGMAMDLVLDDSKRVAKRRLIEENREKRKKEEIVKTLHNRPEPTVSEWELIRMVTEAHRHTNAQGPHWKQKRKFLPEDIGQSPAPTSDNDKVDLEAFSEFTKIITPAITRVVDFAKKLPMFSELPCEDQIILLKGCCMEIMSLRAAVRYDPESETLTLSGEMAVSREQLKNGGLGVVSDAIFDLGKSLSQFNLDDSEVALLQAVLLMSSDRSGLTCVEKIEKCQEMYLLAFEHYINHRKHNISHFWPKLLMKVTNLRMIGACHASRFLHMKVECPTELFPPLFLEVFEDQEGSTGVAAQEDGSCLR
# Summary of the method: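 Chimeric receptor-Gal4 activity was assessed in transfected human liver HepG2 cells 24 h after dosing, using reporter transcript levels detected by RT-PCR and capillary electrophoresis. DMSO served as baseline.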
# [7] = test system: zebrafish Peroxisome Proliferator-activated Receptor gamma (PPARg), gene 557037; assay: ATG_zfPPARg_XSP2: Attagene TRANS-FACTORIAL Multi-Species (XSP2) HepG2 Assay for zebrafish Peroxisome Proliferator-activated Receptor gamma (PPARg) (AID 2283833);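 further: actives increase reporter signal over DMSO so AC50 reflects activation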
# Summary of the method: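 Multi-species TRANS format in HepG2, 24 h dosing; medium also contained 3 nM 6-alpha-fluorotestosterone and 1.5 nM norgestrel to stimulate androgen receptor. Zebrafish PPARg-GAL4 induced reporter mRNA was measured by RT-PCR/capillary electrophoresis.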
# [8] = test system: turtle Thyroid Hormone Receptor, alpha (TRa), gene 101949057; assay: ATG_trTRa_XSP2: Attagene TRANS-FACTORIAL Multi-Species (XSP1) HepG2 Assay for turtle Thyroid Hormone Receptor, alpha (TRa) (AID 2283834);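 further: hits raise reporter mRNA over the DMSO baseline so AC50 marks activators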
# Summary of the method: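 Transfection of HepG2 with multiple reporter transcription units, then chemical dosing for 24 h. Total RNA was reverse-transcribed, reporter sequences PCR-amplified and FAM-labelled, then sized by capillary electrophoresis. DMSO served as baseline.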
# [9] = target: zebrafish Thyroid Hormone Receptor beta (TRb), thrb (gene 30607) (UniProt Q9PVE4); assay: ATG_zfTRb_XSP2: Attagene TRANS-FACTORIAL Multi-Species (XSP1) HepG2 Assay for zebrafish Thyroid Hormone Receptor beta (TRb) (AID 2283836);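 on AC50: potency for induction of reporter signal above DMSO so agonist direction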
# Chain of zebrafish Thyroid Hormone Receptor beta (TRb), thrb (gene 30607) (Q9PVE4 whole entry, looked up, the tested form may be a part): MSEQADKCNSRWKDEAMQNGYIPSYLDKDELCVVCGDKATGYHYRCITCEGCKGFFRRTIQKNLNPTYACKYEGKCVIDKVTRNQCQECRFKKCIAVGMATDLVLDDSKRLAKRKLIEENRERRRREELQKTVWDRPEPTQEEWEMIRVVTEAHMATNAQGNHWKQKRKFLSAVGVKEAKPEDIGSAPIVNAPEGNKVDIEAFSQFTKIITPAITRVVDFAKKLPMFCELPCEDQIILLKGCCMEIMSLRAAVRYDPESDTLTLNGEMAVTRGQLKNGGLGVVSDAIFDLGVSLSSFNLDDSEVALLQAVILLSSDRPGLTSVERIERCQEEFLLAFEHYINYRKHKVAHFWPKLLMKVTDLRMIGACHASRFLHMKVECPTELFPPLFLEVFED
# Summary of the method: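 Fluorescence of labelled reporter cDNA fragments, separated by capillary electrophoresis, gives mRNA induction from exogenous NR-Gal4 chimeras in transiently transfected HepG2 cells after 24 h dosing; 3 nM 6-alpha-fluorotestosterone and 1.5 nM norgestrel included in the run.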
# [10] = ATG_XTT_Cytotoxicity_XSP2: Cytotoxicity Assessment in the Attagene TRANS-FACTORIAL Multi-Species (XSP2) HepG2 Assay (AID 2283837)
# Summary of the method: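 HepG2 cells, transiently transfected with multiple reporter constructs, exposed to chemical for 24 h. Cell number assessed with XTT fluorescence read-out; loss of signal fitted relative to DMSO.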
# [11] = target: human Thyroid hormone Receptor alpha (TRa), THRA (gene 7067) (UniProt P10827); assay: ATG_hTRa_XSP2: Attagene TRANS-FACTORIAL Multi-Species (XSP2) HepG2 Assay for human Thyroid hormone Receptor alpha (TRa) (AID 2283838)
# Chain of human Thyroid hormone Receptor alpha (TRa), THRA (gene 7067) (P10827 whole entry, looked up, the tested form may be a part): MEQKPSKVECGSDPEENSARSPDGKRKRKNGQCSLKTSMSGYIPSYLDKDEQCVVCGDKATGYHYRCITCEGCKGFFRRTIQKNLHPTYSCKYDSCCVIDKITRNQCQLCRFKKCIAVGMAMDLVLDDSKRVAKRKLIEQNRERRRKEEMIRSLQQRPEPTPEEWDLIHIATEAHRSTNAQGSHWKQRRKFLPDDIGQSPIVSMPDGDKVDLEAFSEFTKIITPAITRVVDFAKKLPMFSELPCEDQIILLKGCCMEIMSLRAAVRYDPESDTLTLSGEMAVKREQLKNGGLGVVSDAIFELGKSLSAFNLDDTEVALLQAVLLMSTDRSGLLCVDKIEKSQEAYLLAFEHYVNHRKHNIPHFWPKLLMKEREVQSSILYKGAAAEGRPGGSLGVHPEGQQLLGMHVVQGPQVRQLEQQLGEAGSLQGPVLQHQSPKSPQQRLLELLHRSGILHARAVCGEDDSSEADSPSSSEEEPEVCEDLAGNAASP
# Summary of the method: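 HepG2 cells transiently transfected with multiplexed GAL4-UAS reporter units and exogenous NR-GAL4 chimeras; 24 h chemical exposure with 3 nM 6-alpha-fluorotestosterone and 1.5 nM norgestrel present. Reporter mRNA measured by RT-PCR, FAM labelling, HpaI digestion, capillary electrophoresis; gain-of-signal versus DMSO.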
# [12] = target: frog Thyroid hormone Receptor alpha (TRa), thra-a (gene 397942) (UniProt P15204); assay: ATG_frTRa_XSP2: Attagene TRANS-FACTORIAL Multi-Species (XSP2) HepG2 Assay for frog Thyroid hormone Receptor alpha (TRa) (AID 2283839);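 on AC50: AC50 reflects induction of frog TRa-driven reporter mRNA above DMSO baseline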
# Chain of frog Thyroid hormone Receptor alpha (TRa), thra-a (gene 397942) (P15204 whole entry, looked up, the tested form may be a part): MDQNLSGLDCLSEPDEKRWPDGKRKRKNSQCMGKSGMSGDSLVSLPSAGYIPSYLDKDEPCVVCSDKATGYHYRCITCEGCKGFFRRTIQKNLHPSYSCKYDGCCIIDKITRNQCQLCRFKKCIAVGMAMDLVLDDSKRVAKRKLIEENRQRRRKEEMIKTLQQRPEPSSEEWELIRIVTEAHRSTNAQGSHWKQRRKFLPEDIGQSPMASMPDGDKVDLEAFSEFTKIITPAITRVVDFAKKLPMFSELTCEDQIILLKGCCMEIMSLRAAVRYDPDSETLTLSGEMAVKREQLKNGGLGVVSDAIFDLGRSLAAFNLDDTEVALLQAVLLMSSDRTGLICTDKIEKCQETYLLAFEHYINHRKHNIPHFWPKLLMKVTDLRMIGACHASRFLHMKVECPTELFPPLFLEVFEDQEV
# Summary of the method: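 Transfect HepG2 with multiple reporter units (GAL4-UAS), dose chemical, incubate 24 h. Isolate RNA, reverse-transcribe, PCR-amplify reporter, label with 6-FAM by primer extension, digest with HpaI, run capillary electrophoresis; induction scored against DMSO.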
# [13] = target: human Thyroid hormone Receptor beta (TRb), THRB (gene 7068) (UniProt P10828); assay: ATG_hTRb_XSP2: Attagene TRANS-FACTORIAL Multi-Species (XSP2) HepG2 Assay for human Thyroid hormone Receptor beta (TRb) (AID 2283840);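 further: actives raise reporter mRNA so potency reflects agonist-like gain of signal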
# Chain of human Thyroid hormone Receptor beta (TRb), THRB (gene 7068) (P10828 whole entry, looked up, the tested form may be a part): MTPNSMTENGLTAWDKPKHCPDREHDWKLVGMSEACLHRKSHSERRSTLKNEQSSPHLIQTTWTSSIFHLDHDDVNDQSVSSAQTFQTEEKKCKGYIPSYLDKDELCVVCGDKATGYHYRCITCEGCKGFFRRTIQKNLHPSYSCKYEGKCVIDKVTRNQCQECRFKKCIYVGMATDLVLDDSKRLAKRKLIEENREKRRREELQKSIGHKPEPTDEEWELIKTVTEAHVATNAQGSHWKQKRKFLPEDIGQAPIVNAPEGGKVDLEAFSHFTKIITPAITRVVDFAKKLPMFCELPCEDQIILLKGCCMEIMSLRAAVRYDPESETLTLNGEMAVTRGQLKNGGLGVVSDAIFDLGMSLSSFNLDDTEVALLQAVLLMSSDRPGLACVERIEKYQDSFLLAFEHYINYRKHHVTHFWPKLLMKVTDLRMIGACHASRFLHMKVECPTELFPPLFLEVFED
# Summary of the method: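 Transient transfection of human HepG2 with multi-species NR-Gal4/GAL4-UAS reporter constructs; 24 h compound treatment; RNA isolation, reverse transcription, PCR and HpaI digest; capillary electrophoresis of labeled fragments; activity fitted upward versus DMSO.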
# [14] = ATG_M_61_XSP2: Attagene TRANS-FACTORIAL Multi-Species (XSP2) HepG2 Assay for M61 Transcription Factor (Internal Marker) (AID 2283835; active means hit-call score of the fitted dose curve at least 0.9, where 1 is the maximum; inactive means score below 0.9;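 further: reporter mRNA of an internal background marker read by RT-PCR and capillary electrophoresis; active means a rise in signal above the DMSO baseline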)
# Summary of the method: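 HepG2 cells transiently transfected with multiple GAL4-UAS reporter units; 3 nM 6-alpha-fluorotestosterone and 1.5 nM norgestrel present to stimulate androgen receptor. After 24 h compound exposure, reporter mRNA measured by RT-PCR and capillary electrophoresis fluorescence, gain-of-signal versus DMSO baseline.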
# PGR (gene 5241) = PGR (gene 5241) (UniProt P06401); assay: TOX21_PR_BLA_Followup_Agonist_ratio: Tox21 HEK293 Progesterone Receptor (PR) Agonism Beta-lactamase Follow-Up Assay, Ratio (AID 2283933)
# Chain of PGR (gene 5241) (P06401 whole entry, looked up): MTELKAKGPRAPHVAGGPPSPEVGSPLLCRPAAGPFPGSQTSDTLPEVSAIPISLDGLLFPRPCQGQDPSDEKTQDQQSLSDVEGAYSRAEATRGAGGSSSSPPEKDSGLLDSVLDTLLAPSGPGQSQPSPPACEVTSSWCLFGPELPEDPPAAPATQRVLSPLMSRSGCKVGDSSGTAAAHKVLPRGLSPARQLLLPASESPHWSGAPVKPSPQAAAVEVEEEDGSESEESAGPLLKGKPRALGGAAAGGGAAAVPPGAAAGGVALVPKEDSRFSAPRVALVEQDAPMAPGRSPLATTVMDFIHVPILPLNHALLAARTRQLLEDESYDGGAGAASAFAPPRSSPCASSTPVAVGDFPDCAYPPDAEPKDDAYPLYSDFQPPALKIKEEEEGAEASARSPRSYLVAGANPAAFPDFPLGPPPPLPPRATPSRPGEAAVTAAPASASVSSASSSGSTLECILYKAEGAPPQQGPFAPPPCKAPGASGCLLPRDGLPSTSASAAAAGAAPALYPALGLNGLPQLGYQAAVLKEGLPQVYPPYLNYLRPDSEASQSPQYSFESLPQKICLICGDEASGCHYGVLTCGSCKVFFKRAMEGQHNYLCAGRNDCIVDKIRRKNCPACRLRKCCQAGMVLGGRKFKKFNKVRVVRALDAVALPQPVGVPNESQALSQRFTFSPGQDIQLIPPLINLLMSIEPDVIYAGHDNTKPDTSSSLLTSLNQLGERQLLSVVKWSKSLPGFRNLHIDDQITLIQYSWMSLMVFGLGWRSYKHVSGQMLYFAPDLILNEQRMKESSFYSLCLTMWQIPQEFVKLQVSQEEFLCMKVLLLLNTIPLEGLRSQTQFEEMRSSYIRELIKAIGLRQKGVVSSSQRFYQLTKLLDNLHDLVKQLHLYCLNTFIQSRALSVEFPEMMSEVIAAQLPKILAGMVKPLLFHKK
# Summary of the method: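 Agonist-mode follow-up in HEK293T cells carrying a UAS-driven beta-lactamase reporter, grown in 2% charcoal-stripped serum. Compounds act for 16 hr; activity is the ch2/ch1 cleavage ratio, with same-well CellTiter-Glo viability run in parallel.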
compound,measurement,setting,value
FC(F)C(F)(F)OCC(Cn1cncn1)c1ccc(Cl)cc1Cl (configuration not stated),outcome,[1],inactive
same,outcome,[2],inactive
Nc1c(Cl)cc([N+](=O)[O-])cc1Cl,AC50,[3],25.7 µM (active) and 34.9 µM (active)
same,AC50,[4],11.9 µM (active) and 41.8 µM (active)
same,AC50,[5],10.8 µM (active) and 9.9 µM (active)
same,outcome,[6],inactive
same,outcome,[7],inactive
same,AC50,[8],23.6 µM (active) and 29.8 µM (active)
same,AC50,[9],48.3 µM (active)
same,outcome,[9],inactive
same,outcome,[10],inactive
same,AC50,[11],43.6 µM (active) and 22.8 µM (active)
same,AC50,[12],27.1 µM (active)
same,AC50,[13],27.6 µM (active) and 82.2 µM (active)
same,outcome,[1],inactive
same,outcome,[2],inactive
COP(=O)(OC)OC(Br)C(Cl)(Cl)Br (configuration not stated),outcome,[1],inactive
same,outcome,[2],inactive
CSC1=N[C@@](C)(c2ccccc2)C(=O)N1Nc1ccccc1,outcome,[1],inactive
same,outcome,[2],inactive
C=C(C)[C@H]1Cc2c(ccc3c2O[C@@H]2COc4cc(OC)c(OC)cc4[C@@H]2C3=O)O1,AC50,[1],0.0708 µM (active)
same,outcome,[2],inactive
C#CCC1=C(C)C(OC(=O)C2C(C=C(C)C)C2(C)C)CC1=O (configuration not stated),AC50,[3],22.6 µM (active)
same,AC50,[4],30.2 µM (active)
same,AC50,[5],0.712 µM (active)
same,outcome,[6],inactive
same,outcome,[7],inactive
same,outcome,[8],inactive
same,outcome,[14],inactive
same,outcome,[9],inactive
same,outcome,[11],inactive
same,outcome,[12],inactive
same,outcome,[13],inactive
same,AC50,[1],47.5 µM (active)
same,outcome,[2],inactive
CCC(CC)Nc1c([N+](=O)[O-])cc(C)c(C)c1[N+](=O)[O-],outcome,[3],inactive
same,outcome,[4],inactive
same,AC50,[5],266 nM (active) and 269 nM (active)
same,outcome,[6],inactive
same,outcome,[7],inactive
same,outcome,[8],inactive
same,outcome,[14],inactive
same,outcome,[9],inactive
same,outcome,[11],inactive
same,outcome,[12],inactive
same,outcome,[13],inactive
same,outcome,[1],inactive
same,outcome,[2],inactive
CC(C)=CC1C(C(=O)OCN2C(=O)C3=C(CCCC3)C2=O)C1(C)C (configuration not stated),AC50,[1],32.9 µM (active)
same,AC50,[2],35.4 µM (active)
CCCSP(=O)(OCC)Oc1ccc(Br)cc1Cl (configuration not stated),outcome,[1],inactive
same,outcome,[2],inactive
CCCCOC(=O)[C@@H](C)Oc1ccc(Oc2ccc(C#N)cc2F)cc1,outcome,[1],inactive
same,outcome,[2],inactive
COc1cccc(C(=O)NN(C(=O)c2cc(C)cc(C)c2)C(C)(C)C)c1C,AC50,[1],15.8 µM (active)
same,outcome,[2],inactive
CC[C@H](C)[C@H]1O[C@]2(C=C[C@@H]1C)C[C@@H]1C[C@@H](C/C=C(\C)[C@@H](O[C@H]3C[C@H](OC)[C@@H](O[C@H]4C[C@H](OC)[C@@H](NC)[C@H](C)O4)[C@H](C)O3)[C@@H](C)/C=C/C=C3\CO[C@@H]4[C@H](O)C(C)=C[C@@H](C(=O)O1)[C@]34O)O2,AC50,[1],13.3 µM (active)
same,AC50,[2],23 µM (active)
CCOP(=O)(NC(C)C)Oc1ccc(SC)c(C)c1 (configuration not stated),AC50,[3],43.6 µM (active) and 36.6 µM (active)
same,AC50,[4],31.6 µM (active) and 38.4 µM (active)
same,AC50,[5],4.34 µM (active) and 4.75 µM (active)
same,outcome,[6],inactive
same,AC50,[7],100 µM (active)
same,outcome,[7],inactive
same,outcome,[8],inactive
same,outcome,[14],inactive
same,outcome,[9],inactive
same,outcome,[10],inactive
same,outcome,[12],inactive
C#CC(C)(C)NC(=O)c1cc(Cl)cc(Cl)c1,AC50,[5],26.8 µM (active)
same,outcome,[6],inactive
same,outcome,[7],inactive
same,outcome,[8],inactive
same,outcome,[14],inactive
same,outcome,[9],inactive
same,outcome,[11],inactive
same,AC50,[12],26.8 µM (active)
same,outcome,[13],inactive
CCCCN(CC)c1c([N+](=O)[O-])cc(C(F)(F)F)cc1[N+](=O)[O-],outcome,[1],inactive
same,outcome,[2],inactive
CCC(=O)Nc1ccc(Cl)c(Cl)c1,AC50,[3],27.2 µM (active)
same,AC50,[4],39.7 µM (active)
same,outcome,[4],inactive
same,AC50,[5],27.6 µM (active) and 24.3 µM (active)
same,outcome,[6],inactive
same,outcome,[7],inactive
same,outcome,[8],inactive
same,outcome,[14],inactive
same,outcome,[9],inactive
same,outcome,[10],inactive
same,AC50,[11],165 µM (active)
same,outcome,[11],inactive
same,outcome,[12],inactive
same,outcome,[13],inactive
same,outcome,[1],inactive
same,outcome,[2],inactive
same,outcome,PGR (gene 5241),inactive
CCOP(=S)(OCC)OC(Cl)C(Cl)(Cl)Cl (configuration not stated),outcome,[1],inactive
same,outcome,[2],inactive
CCc1cccc(C)c1N(C(=O)CCl)C(C)COC (configuration not stated),AC50,[3],55.8 µM (active)
same,AC50,[4],27.3 µM (active)
same,AC50,[5],3.96 µM (active)
same,outcome,[6],inactive
same,outcome,[7],inactive
same,outcome,[14],inactive
same,outcome,[9],inactive
same,outcome,[12],inactive
CCOP(=S)(OCC)SCCSCC,outcome,[1],inactive
same,outcome,[2],inactive
CCOC(=O)COc1cc(-c2nn(C)c(OC(F)F)c2Cl)c(F)cc1Cl,outcome,[1],inactive
same,outcome,[2],inactive
O=[N+]([O-])c1cc(C(F)(F)F)c(Cl)c([N+](=O)[O-])c1Nc1ncc(C(F)(F)F)cc1Cl,AC50,[1],6.41 µM (active)
same,AC50,[2],19.6 µM (active)
CC(C)N(C(=O)SCC(Cl)=C(Cl)Cl)C(C)C,AC50,[1],21.1 µM (active)
same,AC50,[2],39.8 µM (active)
C[Si](Cn1cncn1)(c1ccc(F)cc1)c1ccc(F)cc1,outcome,[1],inactive
same,outcome,[2],inactive
